Screening data: PubChem, Broad Institute
This is one part of a sample in which hits are shown more often than they occur.
STK33 inh – STK33 kinase inhibitors, primary screen, biochemical, luminescence, ADP-Glo, MBP substrate. AID 2322, 2010. Serine/threonine-protein kinase 33 (Homo sapiens), Q9BYT3. inhibition, % at 12.5 µM. hit rate 0.44% among 27,000; in the data active = inhibition above about 20%; inconclusive = no clear call, values can overlap the other calls
Target sequence (Q9BYT3 whole entry, looked up): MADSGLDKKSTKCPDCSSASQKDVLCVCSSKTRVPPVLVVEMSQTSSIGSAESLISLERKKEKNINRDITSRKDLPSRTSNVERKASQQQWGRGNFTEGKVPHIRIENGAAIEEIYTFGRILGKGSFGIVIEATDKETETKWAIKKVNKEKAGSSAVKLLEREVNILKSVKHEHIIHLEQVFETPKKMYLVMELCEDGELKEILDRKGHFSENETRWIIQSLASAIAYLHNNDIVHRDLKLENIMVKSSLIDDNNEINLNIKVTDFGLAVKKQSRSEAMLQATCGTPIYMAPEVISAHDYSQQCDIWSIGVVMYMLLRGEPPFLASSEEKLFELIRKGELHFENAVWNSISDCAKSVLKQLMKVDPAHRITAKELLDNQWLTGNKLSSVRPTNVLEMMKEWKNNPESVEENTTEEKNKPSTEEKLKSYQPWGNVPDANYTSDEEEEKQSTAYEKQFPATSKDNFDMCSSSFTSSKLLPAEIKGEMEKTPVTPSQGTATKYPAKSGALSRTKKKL
NOMO-1 viab – NOMO-1 AML cell viability reduction, primary screen, STK33 inhibitor project, CellTiter-Glo luminescence | NOMO-1 AML viability, 72 h | inhibition, % (no concentration beside the values) | hit rate 7.5% among 37,000; in the data active = inhibition above about 80%; inconclusive = no clear call, values can overlap the other calls
PD-1 reverse act – activators reversing PD-1 mediated T-cell inhibition, primary screen, luminescence, primary human CD4 T cells, PD-L1 beads. CellTiter-Glo 96 h. 29,000 tested, under 10 active. AID 2316, 2010. activation, % (test concentration not listed); call rule not given here
A number is an active result; – = inactive; ? = inconclusive; · = no result given.

SMILES	STK33 inh	NOMO-1 viab	PD-1 reverse act
Cc1ccc(C)c(-n2nnnc2SCC(=O)Nc2ccccc2[N+](=O)[O-])c1	–	–	–
C[C@H]1CN([C@@H](C)CO)C(=O)c2cccc(NS(=O)(=O)c3ccc(Cl)cc3)c2O[C@H]1CN(C)C(=O)NC1CCCCC1	·	–	–
CCOc1cc(C2NC(=S)NC(C)=C2C(=O)Nc2ccccc2C(=O)OC)cc(Br)c1O (stereo unspecified)	–	–	·
COc1ccc(S(=O)(=O)N(C)C[C@H]2Oc3ccc(NC(=O)Nc4ccc(F)cc4)cc3CC(=O)N([C@@H](C)CO)C[C@@H]2C)cc1	–	–	–
O=C(CCCN1C(=O)c2ccccc2C1=O)Nc1ccc(Cl)cc1C(F)(F)F	–	–	–
COc1ccc(NC(=O)c2ccccc2NC(=O)COc2cccc(OC)c2)cc1	–	–	–
COc1cc2ccc(=O)oc2cc1OCC=C(C)C	–	·	·
COc1ccc(S(=O)(=O)Nc2cccc3c2O[C@H](CN(C)C(=O)NC2CCCCC2)[C@@H](C)CN([C@@H](C)CO)C3=O)cc1	·	–	·
C[C@@H]1CN([C@@H](C)CO)C(=O)c2cccc(NC(=O)CCCCCC(=O)Nc3ccccc3N)c2O[C@@H]1CN(C)S(=O)(=O)c1ccc(Cl)cc1	·	121.1	–
COc1ccc(S(=O)(=O)Nc2cccc3c2O[C@@H](CN(C)C(=O)NC2CCCCC2)[C@@H](C)CN([C@H](C)CO)C3=O)cc1	·	114	–
COc1ccc(OC)c(C2Nc3nc4ccccc4n3C(C)=C2C(=O)Nc2ccc(C)cc2C)c1 (stereo unspecified)	–	85	–
CNC(=O)CN(c1ccc(Br)c(C)c1)S(C)(=O)=O	–	–	–
C[C@H]1CN([C@@H](C)CO)C(=O)Cc2cc(N(C)C)ccc2O[C@@H]1CN(C)S(=O)(=O)c1ccc(Cl)cc1	–	–	·
Clc1ccc2nc(NCc3ccccn3)nc(-c3ccccc3)c2c1	–	–	–
O=C(COc1ccc(F)cc1)Nc1ncccn1	–	–	–
C[C@H]1CN([C@@H](C)CO)C(=O)Cc2cc(NC(=O)Nc3cccc4ccccc34)ccc2O[C@@H]1CN(C)Cc1ccc(C(F)(F)F)cc1	–	125	·
C[C@H](CO)N1C[C@H](C)[C@H](CN(C)Cc2ccc(Cl)c(Cl)c2)Oc2ccc(NC(=O)C3CCCCC3)cc2C1=O	–	–	–
COc1cc(-c2nc3ccccc3s2)cc(Br)c1OCC(N)=O	–	–	·
COc1cc(CCc2cc(OC)c(C)cc2OC)c(OC)cc1C	·	–	–
C[C@@H]1CN([C@@H](C)CO)C(=O)Cc2cc(NC(=O)Nc3cccc4ccccc34)ccc2O[C@@H]1CN(C)C(=O)Nc1ccc(C(F)(F)F)cc1	–	107	–
CCOC(=O)c1nonc1N	·	–	–
COc1ccc([N+](=O)[O-])cc1N(CC(=O)Nc1cccc(C)c1)S(C)(=O)=O	–	–	–
C[C@@H]1CN([C@@H](C)CO)C(=O)c2cc(NC(=O)Nc3ccc(C(F)(F)F)cc3)ccc2O[C@H]1CN(C)Cc1ccc(-c2ccccc2)cc1	·	118	·
COc1ccc(S(=O)(=O)N(C)C[C@H]2Oc3ccc(NC(=O)Nc4ccc(C(F)(F)F)cc4)cc3CC(=O)N([C@H](C)CO)C[C@H]2C)cc1	–	–	–
C[C@@H]1CN([C@@H](C)CO)C(=O)c2cc(NS(=O)(=O)c3ccc(F)cc3)ccc2O[C@H]1CN(C)Cc1ccc(C(=O)Nc2ccccc2N)cc1	·	?	–
SMILES	STK33 inh	NOMO-1 viab	PD-1 reverse act
COc1ccc(CN(C)C[C@@H]2Oc3ccc(NS(=O)(=O)c4ccc(Cl)cc4)cc3CC(=O)N([C@H](C)CO)C[C@H]2C)cc1	–	–	·
Cn1c(SCC(=O)Nc2cc(Cl)c(Cl)cc2Cl)nnc1-c1ccccc1	–	–	–
Cc1[nH]c2ccccc2c1C(=O)CCC(=O)O	–	·	·
C[C@H](CO)N1C[C@H](C)[C@H](CN(C)Cc2ccc(Cl)c(Cl)c2)Oc2ccc(NC(=O)Nc3ccccc3)cc2CC1=O	–	115.7	–
C[C@@H]1CN([C@H](C)CO)C(=O)c2cc(NC(=O)Nc3ccc(C(F)(F)F)cc3)ccc2O[C@H]1CN(C)Cc1ccc2c(c1)OCO2	·	–	·
COc1cc2c(cc1O)CCC1C2CC[C@@]2(C)C1CC[C@@H]2O (stereo partly specified)	–	97	–
COc1ccc(S(=O)(=O)Nc2ccc3c(c2)CC(=O)N([C@H](C)CO)C[C@@H](C)[C@H](CN(C)Cc2ccc(Cl)c(Cl)c2)O3)cc1	–	112	–
COc1cc(NC(=O)COc2ccc(Cl)cc2C)c(C(=O)O)cc1OC	–	–	–
C[C@H](CO)N1C[C@H](C)[C@H](CN(C)Cc2ccc(C(=O)Nc3ccccc3N)cc2)Oc2ccc(NS(=O)(=O)c3ccccc3)cc2C1=O	·	109	–
Cc1ccc2c(c1)c1nc3ccccc3nc1n2CC(=O)N(c1ccccc1)C(C)C	–	–	–
O=C(COc1ccc(Cl)cc1Cl)Nc1cc(C(=O)O)cc(C(=O)O)c1	–	–	–
Cc1ccc(C(C)C)c(OCCSc2nc3ncnc(N)c3[nH]2)c1	–	–	–
COc1ccc(S(=O)(=O)N(C)CC(N)=O)cc1	–	·	·
C[C@H]1CN([C@@H](C)CO)C(=O)Cc2cc(NC(=O)Nc3ccc4c(c3)OCO4)ccc2O[C@@H]1CN(C)Cc1ccc(C(F)(F)F)cc1	–	?	–
CC(C(=O)O)N(c1ccc(Cl)cc1)S(C)(=O)=O (stereo unspecified)	–	–	·
COc1ccc(S(=O)(=O)Nc2ccc3c(c2)CC(=O)N([C@H](C)CO)C[C@H](C)[C@H](CN(C)Cc2ccc(Cl)c(Cl)c2)O3)cc1	–	98	·
C[C@@H]1CN([C@@H](C)CO)C(=O)c2cccc(NC(=O)Nc3ccc(F)cc3)c2O[C@@H]1CN(C)Cc1ccc(-c2ccccc2)cc1	·	99	–
CCOC(=O)C1CCCCN1Cc1cccc([N+](=O)[O-])c1 (stereo unspecified)	–	–	·
C[C@@H]1CN([C@H](C)CO)C(=O)Cc2cc(NC(=O)Nc3ccccc3)ccc2O[C@H]1CN(C)Cc1ccc(Oc2ccccc2)cc1	–	–	–
CC1(C)c2ccccc2N2CC(=O)NC21/C=C/c1ccc(N2CCOCC2)cc1 (stereo unspecified)	–	–	–
CCOC(=O)c1nn(-c2ccc(OC)cc2)c(C(=O)OCC)c1NC(=O)C1CCCCC1	–	–	–
OC(Cc1ccccc1)(c1ccccc1)c1ccccc1N=Cc1ccc2c(c1)OCO2 (stereo unspecified)	·	90.5	–
C[C@H]1CN([C@@H](C)CO)C(=O)Cc2cc(N(C)C)ccc2O[C@H]1CN(C)S(=O)(=O)c1ccc(Cl)cc1	–	115	–
N#CC(C#N)=C(N)/C(C#N)=C/c1cc(O)c(O)c(O)c1	20	–	–
COC(=O)CCc1[nH]c2ccccc2c1Sc1ccccc1	·	140	–
SMILES	STK33 inh	NOMO-1 viab	PD-1 reverse act
O=C(CSc1n[nH]c(-c2ccc(Cl)cc2Cl)n1)Nc1cccc2ccccc12	–	–	–
C[C@@H]1CCCCO[C@@H](CN(C)Cc2ccc(C(F)(F)F)cc2)[C@@H](C)CN([C@H](C)CO)C(=O)c2cc(NC(=O)c3ccncc3)ccc2O1	–	–	·
Cc1ccc(S(=O)(=O)Nc2ccc3c(c2)C(=O)N([C@@H](C)CO)C[C@@H](C)[C@H](CN(C)Cc2ccc(C(=O)Nc4ccccc4N)cc2)O3)cc1	·	–	–
COc1ccc(NC(=O)CSc2ncnc3sc(-c4ccccc4)cc23)cc1Cl	–	–	–
COC(=O)C1c2c(oc3cc(CO)cc(O)c3c2=O)C=CC1O (stereo unspecified)	–	107	–
CC(C)=CCOc1cc2oc(=O)ccc2cc1O	–	109	·
Cc1ccc(Cn2nc(C(=O)Sc3cccc(Cl)c3Cl)cc2C)cc1	–	–	–
